Data taken from PubChem BioAssay (NCI).
This is part of a sample that, as a whole, favours compounds with a hit. Of some 83,000 tested, about 20% had one in any assay.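 Step 1: grow cells in 96-well plates. Step 2: add test compound at a single concentration. Step 3: incubate 48 h. Step 4: record percent growth.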 The source made the active and inactive calls. How the source made its calls: active means growth percent below 10; inactive means the rest.

Assays:
Assay in all cases: NCI-60 one-dose screen, 48 h (100 = growth as untreated, 0 = no growth, -100 = all killed)
Conditions in all cases: 10 µM unless noted
NCI-H23 lung = test system: NCI-H23 lung
NCI-H226 lung = test system: NCI-H226 lung
NCI-H322M lung = test system: NCI-H322M lung
HOP-62 NSCLC = test system: HOP-62 NSCLC
NCI-H460 lung = test system: NCI-H460 lung
HOP-92 NSCLC = test system: HOP-92 NSCLC
NCI-H522 lung = test system: NCI-H522 lung
A549/ATCC NSCLC = test system: A549/ATCC NSCLC
786-0 renal = test system: 786-0 renal
COLO 205 colon = test system: COLO 205 colon
DU-145 prostate = test system: DU-145 prostate
K-562 leukemia = test system: K-562 leukemia
MALME-3M melanoma = test system: MALME-3M melanoma
MDA-MB-231 breast = test system: MDA-MB-231 breast
RXF 393 renal = test system: RXF 393 renal
SF-268 CNS = test system: SF-268 CNS
SF-295 CNS = test system: SF-295 CNS
SF-539 CNS = test system: SF-539 CNS
UACC-257 melanoma = test system: UACC-257 melanoma
M14 melanoma = test system: M14 melanoma

Measured: growth

CCOC(=O)c1cc2c(=O)oc3ccccc3c2oc1=O
inactive: NCI-H23 lung 112% | NCI-H226 lung 101% | NCI-H322M lung 100% | HOP-62 NSCLC 120% | NCI-H460 lung 111% | HOP-92 NSCLC 49.4% | NCI-H522 lung 92.1% | A549/ATCC NSCLC 105% | 786-0 renal 111% | COLO 205 colon 129% | DU-145 prostate 116% | K-562 leukemia 122% | MALME-3M melanoma 105% | MDA-MB-231 breast 101% | RXF 393 renal 99.8% | SF-268 CNS 108% | SF-295 CNS 110% | SF-539 CNS 100% | UACC-257 melanoma 105% | M14 melanoma 118%

O=C1Nc2ccccc2[C@]12CC(c1ccccc1)=NN2
inactive: NCI-H23 lung 64.3% | NCI-H226 lung 77.7% | NCI-H322M lung 59.6% | HOP-62 NSCLC 59.6% | NCI-H460 lung 21.5% | HOP-92 NSCLC 30.8% | NCI-H522 lung 39.4% | A549/ATCC NSCLC 44.3% | 786-0 renal 50.7% | DU-145 prostate 74.5% | K-562 leukemia 21.8% | MALME-3M melanoma 37.2% | MDA-MB-231 breast 53.4% | RXF 393 renal 73.3% | SF-268 CNS 47.5% | SF-295 CNS 45.6% | SF-539 CNS 28.4% | UACC-257 melanoma 67.8% | M14 melanoma 25.8%
active: COLO 205 colon 3.6%

O=C1/C(=C/c2ccc(F)cc2)COc2ccc(O)cc21
inactive: NCI-H23 lung 97% | NCI-H226 lung 108% | NCI-H322M lung 94.6% | HOP-62 NSCLC 104% | NCI-H460 lung 98.8% | HOP-92 NSCLC 104% | NCI-H522 lung 75.7% | A549/ATCC NSCLC 92.5% | 786-0 renal 79.8% | COLO 205 colon 94.3% | DU-145 prostate 96.5% | MALME-3M melanoma 85.6% | MDA-MB-231 breast 97.2% | RXF 393 renal 104% | SF-268 CNS 90% | SF-295 CNS 104% | SF-539 CNS 87.2% | UACC-257 melanoma 107% | M14 melanoma 88.1%
active: K-562 leukemia 4.82%

O=C(Cn1cc(CN2C(=O)c3ccccc3S2(=O)=O)nn1)Nc1nc2ccccc2s1
inactive: NCI-H23 lung 103% | NCI-H226 lung 105% | NCI-H322M lung 98.2% | HOP-62 NSCLC 89.5% | NCI-H460 lung 105% | HOP-92 NSCLC 100% | NCI-H522 lung 84.2% | A549/ATCC NSCLC 90.6% | 786-0 renal 101% | COLO 205 colon 104% | DU-145 prostate 108% | K-562 leukemia 101% | MALME-3M melanoma 95% | MDA-MB-231 breast 108% | RXF 393 renal 117% | SF-268 CNS 97.3% | SF-295 CNS 101% | SF-539 CNS 98.4% | UACC-257 melanoma 101% | M14 melanoma 103%

Cc1ccccc1/C=C1\CN(C(=O)OC(C)(C)C)C/C(=C\c2ccccc2C)C1=O
active: NCI-H23 lung 8.22% | NCI-H460 lung -38.3% | COLO 205 colon -28.5% | DU-145 prostate 9.09% | K-562 leukemia 5.76% | SF-268 CNS 2.68%
inactive: NCI-H226 lung 42.2% | NCI-H322M lung 80.9% | HOP-62 NSCLC 48.2% | HOP-92 NSCLC 82.6% | NCI-H522 lung 20.8% | A549/ATCC NSCLC 49.1% | 786-0 renal 25.8% | MALME-3M melanoma 73.7% | MDA-MB-231 breast 42.7% | RXF 393 renal 61.1% | SF-295 CNS 24.6% | SF-539 CNS 31.2% | UACC-257 melanoma 74.3% | M14 melanoma 30.7%

Fc1ccc2[nH]cc(-c3nonc3-c3c[nH]c4ccc(Br)cc34)c2c1
inactive: NCI-H23 lung 24.4% | NCI-H226 lung 53.6% | NCI-H322M lung 35.9% | HOP-92 NSCLC 22.4% | A549/ATCC NSCLC 19.5% | 786-0 renal 23.5% | DU-145 prostate 42% | MALME-3M melanoma 21.2% | RXF 393 renal 77.3% | SF-268 CNS 38.2% | SF-539 CNS 16.7% | UACC-257 melanoma 42.7%
active: HOP-62 NSCLC 9.17% | NCI-H460 lung 1.22% | NCI-H522 lung -12.1% | COLO 205 colon -45.5% | K-562 leukemia 4.21% | MDA-MB-231 breast -20.2% | SF-295 CNS 9.73% | M14 melanoma -5.26%

Cc1ccc(C(C(N)=O)C(C(N)=O)c2ccccc2)cc1 (stereo not given)
inactive: NCI-H23 lung 111% | NCI-H226 lung 109% | NCI-H322M lung 121% | HOP-62 NSCLC 111% | NCI-H460 lung 112% | HOP-92 NSCLC 99.5% | NCI-H522 lung 102% | A549/ATCC NSCLC 95.3% | 786-0 renal 102% | COLO 205 colon 115% | DU-145 prostate 111% | K-562 leukemia 90.9% | MALME-3M melanoma 129% | MDA-MB-231 breast 123% | RXF 393 renal 104% | SF-268 CNS 104% | SF-295 CNS 114% | SF-539 CNS 119% | UACC-257 melanoma 102% | M14 melanoma 108%

Cc1cc(N)c2cc(NC(=O)/C=C\c3ccccc3Cl)ccc2n1
active: NCI-H23 lung -85.4% | NCI-H226 lung -70.7% | NCI-H322M lung -83.3% | HOP-62 NSCLC -71.5% | NCI-H460 lung -78.3% | HOP-92 NSCLC -69.5% | NCI-H522 lung -70.7% | A549/ATCC NSCLC -43.5% | 786-0 renal -81.3% | COLO 205 colon -65.9% | DU-145 prostate -92.8% | K-562 leukemia -31.9% | MALME-3M melanoma -76.2% | MDA-MB-231 breast -87.1% | RXF 393 renal -78.2% | SF-268 CNS -76.6% | SF-295 CNS -80.4% | SF-539 CNS -91.3% | UACC-257 melanoma -49.2% | M14 melanoma -70.9%

O=C(Nn1c2c(sc1=Nc1ccccc1)C(=O)c1ccccc1C2=O)c1cc2ccc1CCc1ccc(cc1)CC2
active: MALME-3M melanoma -69.3% | M14 melanoma 4.14%
inactive: NCI-H23 lung 30.6% | NCI-H226 lung 51.2% | NCI-H322M lung 99.8% | HOP-62 NSCLC 66.4% | NCI-H460 lung 71.9% | HOP-92 NSCLC 107% | NCI-H522 lung 68% | A549/ATCC NSCLC 64% | 786-0 renal 81% | COLO 205 colon 102% | DU-145 prostate 71.7% | K-562 leukemia 77.8% | MDA-MB-231 breast 40% | RXF 393 renal 70.7% | SF-268 CNS 67.7% | SF-295 CNS 87.8% | SF-539 CNS 92.6% | UACC-257 melanoma 62.4%

c1ccc(C2=NN[C@H](c3cn(-c4ccccc4)nc3-c3ccccc3)C2)cc1
active: HOP-62 NSCLC -14.5% | 786-0 renal 6.85% | SF-295 CNS -23.8%
inactive: NCI-H23 lung 59.3% | NCI-H226 lung 25.5% | NCI-H322M lung 47.8% | NCI-H460 lung 29% | HOP-92 NSCLC 34.6% | NCI-H522 lung 75.6% | A549/ATCC NSCLC 17.1% | COLO 205 colon 66.5% | DU-145 prostate 56.1% | K-562 leukemia 85.2% | MALME-3M melanoma 53.4% | MDA-MB-231 breast 14% | RXF 393 renal 32.1% | SF-268 CNS 52% | SF-539 CNS 38.5% | UACC-257 melanoma 65.2% | M14 melanoma 45.6%

CCCCC(=O)c1ccco1
inactive: NCI-H23 lung 89.2% | NCI-H226 lung 95.1% | NCI-H322M lung 105% | HOP-62 NSCLC 88.7% | NCI-H460 lung 106% | HOP-92 NSCLC 99.9% | NCI-H522 lung 92.2% | A549/ATCC NSCLC 97.9% | 786-0 renal 97.5% | COLO 205 colon 104% | DU-145 prostate 98.6% | K-562 leukemia 104% | MALME-3M melanoma 103% | MDA-MB-231 breast 98.7% | RXF 393 renal 97.6% | SF-268 CNS 96% | SF-295 CNS 101% | SF-539 CNS 99.5% | UACC-257 melanoma 105% | M14 melanoma 90.6%

O=C(Cn1cc(CN2CCCCCC2)nn1)Nc1ccc2c(ccn2Cc2ccccc2)c1
inactive: NCI-H23 lung 96.4% | NCI-H226 lung 81.5% | NCI-H322M lung 94.8% | HOP-62 NSCLC 80.6% | NCI-H460 lung 102% | HOP-92 NSCLC 64% | NCI-H522 lung 86.9% | A549/ATCC NSCLC 92.3% | 786-0 renal 87.8% | COLO 205 colon 88.9% | DU-145 prostate 101% | K-562 leukemia 79.5% | MALME-3M melanoma 91.1% | MDA-MB-231 breast 86% | RXF 393 renal 91.4% | SF-268 CNS 93.6% | SF-295 CNS 99.6% | SF-539 CNS 92.6% | UACC-257 melanoma 101% | M14 melanoma 94.1%

NC(=O)CCC(C(=O)O)N1C(=O)c2ccc(O)cc2C1=O (stereo not given)
inactive: NCI-H23 lung 118% | NCI-H226 lung 107% | NCI-H322M lung 112% | HOP-62 NSCLC 113% | NCI-H460 lung 109% | HOP-92 NSCLC 93.2% | NCI-H522 lung 102% | A549/ATCC NSCLC 122% | 786-0 renal 111% | COLO 205 colon 119% | DU-145 prostate 118% | K-562 leukemia 72.2% | MALME-3M melanoma 157% | MDA-MB-231 breast 113% | RXF 393 renal 115% | SF-268 CNS 111% | SF-295 CNS 91.7% | SF-539 CNS 106% | UACC-257 melanoma 107% | M14 melanoma 108%

COc1cc(CNS(=O)(=O)c2ccc(C)cc2)ccc1OCc1cn(-c2ccc(Br)cc2)nn1
inactive: NCI-H23 lung 103% | NCI-H226 lung 93.5% | NCI-H322M lung 101% | HOP-62 NSCLC 92.4% | NCI-H460 lung 110% | HOP-92 NSCLC 112% | NCI-H522 lung 91.8% | A549/ATCC NSCLC 99.5% | 786-0 renal 109% | COLO 205 colon 120% | DU-145 prostate 104% | K-562 leukemia 94.3% | MALME-3M melanoma 104% | MDA-MB-231 breast 103% | RXF 393 renal 97.1% | SF-268 CNS 93.8% | SF-295 CNS 97.2% | SF-539 CNS 107% | UACC-257 melanoma 110% | M14 melanoma 106%

Cc1nnc(NC(=O)c2nc(S(=O)(=O)Cc3ccc(F)cc3)ncc2Cl)s1
active: HOP-92 NSCLC -85.7% | NCI-H522 lung -67.3% | COLO 205 colon -18.8% | K-562 leukemia -23.8% | MALME-3M melanoma -12.9%
inactive: NCI-H23 lung 90.5% | NCI-H226 lung 98.7% | NCI-H322M lung 93.8% | HOP-62 NSCLC 86.1% | NCI-H460 lung 105% | A549/ATCC NSCLC 79.3% | 786-0 renal 48.3% | DU-145 prostate 88.2% | MDA-MB-231 breast 66% | RXF 393 renal 87.3% | SF-268 CNS 90.5% | SF-295 CNS 99.5% | SF-539 CNS 83.8% | UACC-257 melanoma 40.6% | M14 melanoma 83.8%
